# From PubChem BioAssay
# TGFb inhibitor = TGF-b pathway inhibition; HepG2 CAGA-GFP TGF-b/SMAD3 reporter, GFP fluorescence, 18 h; TGF-beta stimulated, 500 pg/mL final; Potency, µM (top dose mostly 46.1 µM), most hits filed as inhibitors; 410,000 tested, 1.2% active; further: nearly all actives have a fitted effect of over 65% in size
#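 Inhibition was scored as loss of TGF-beta-induced (500 pg/mL final, 18 hours, 37 degrees C) GFP in HEPG2 cells carrying a CAGA-GFP reporter, in DMEM with 1% FBS. Well GFP was summed per cell; Activity was normalised to unstimulated and stimulated DMSO wells, then concentration-response fitting.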
# S2 tox = reduces viability in counter-screen for ATXN expression inhibitors | S2 cells (HEK-293 line with an ATXN2-luciferase reporter) viability, CellTiter-Fluor protease fluorescence, 24 h | Potency, µM (titrated, usually from 56.7 µM), usual class: cytotoxic | 400,000 tested, 0.49% active; further: nearly all actives have a fitted effect of over 40% in size
# DT40 TDP1 CPT = DT40-hTDP1 cell growth loss with CPT. 420,000 tested, 12% active. Potency, µM (top dose mostly 46.2 µM), usual class: inhibitors. chicken DT40 Tdp1-/-;hTDP1 cells + 20 nM CPT, ATP luminescence, 48 h; further: nearly all actives have a fitted effect of over 55% in size
#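 Chicken DT40 Tdp1-/- cells stably complemented with human TDP1 were seeded at 400 cells/well in medium containing 20 nM camptothecin, exposed to pin-transferred compounds, and grown at 37 °C for at least 48 hr. Viability was read as ATP luminescence.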
# ATXN2 expr inh = reduces ATXN2 reporter expression in HEK-293 cells. HEK-293 ATXN2-luciferase reporter, luminescence, 24 h. AID 1745845. 360,000 tested, 0.72% active. Potency, µM (series often up to 57 µM), hits mostly inhibitors; further: nearly all actives have a fitted effect of over 55% in size
#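 qHTS (up to 57 uM final) was run with 24 h compound exposure of reporter cells at 37 °C. Each well was multiplexed: SteadyGlo luminescence measured ATXN2-luciferase expression after a fluorogenic Gly-Phe-AFC viability readout (25 uM final).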
# HepG2 tox = HepG2 cytotoxicity, counter-screen for TGF-b inhibitors. HepG2 CAGA-GFP viability, ATP luminescence, 18 h. Potency, µM (series often up to 46.1 µM), most hits filed as cytotoxic. 410,000 tested, 0.76% active. AID 588856
#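 HepG2 CAGA-GFP cells (1000/well, DMEM with 1% FBS) received compound, then TGF-beta at 500 pg/mL final, and were incubated 18 hours at 37 degrees C. Viability was read by CellTiter-Glo luminescence. Media-only wells were set as complete cell-killing and DMSO as no toxicity.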
# TDP1 cell noCPT = qHTS for Inhibitors of human tyrosyl-DNA phosphodiesterase 1 (TDP1): qHTS in cells in absence of CPT. Potency, µM (doses to about 46.2 µM), hits mostly inhibitors. DT40 Tdp1-/- hTDP1 cells, no CPT, ATP luminescence, 48 h. 420,000 tested, 15% active; further: nearly all actives have a fitted effect of over 55% in size
#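 Seeded 400 DT40-hTDP1 cells/well (vehicle DMSO, no 20 nM CPT); pinned compounds; ≥48 hr at 37 °C; CellTiter-Glo luminescence as viability measure.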
# A number is an active result; n = inactive; u = inconclusive; x = not tested or not shown; ! = not active in a repeat; [ ] = dose if it differs, or a comment. Compounds with a hit are over-represented: about 17% of the library has one in this group of screens. The call rests on the fitted dose curve; in most records, active means well fitted curve in the direction sought with a large enough effect; inconclusive means small, poorly fitted or top-dose-only effect, or another doubt; inactive means no such curve, though single readings can be large; an effect the other way counts as inactive or inconclusive.
SMILES,TGFb inhibitor,S2 tox,DT40 TDP1 CPT,ATXN2 expr inh,HepG2 tox,TDP1 cell noCPT
CCc1ccc(C2CC(=O)Nc3c2c(C)nn3-c2nc(C)cc(C)n2)cc1 (stereo not given),u,u,21µM,u,n,21µM
O=C(NCc1nnnn1-c1ccc(F)cc1)c1ccc([N+](=O)[O-])o1,14µM,n,u,n,n,u
Cc1cccc(NC(=O)/C(C#N)=C\c2cc(C)n(-c3ccc(C(=O)O)cc3)c2C)c1,n,n,u,x,n,18µM
Cn1nnnc1Sc1ncnc2scc(-c3ccc(Cl)cc3)c12,u,11µM,x,14µM,n,x
CCc1ccc(NC(=O)CC2C(=O)N(c3cccc(C)c3)C(=O)N2Cc2cccc(OC)c2)cc1 (stereo not given),u,x,u,x,n,u
CCCCCn1c(-c2ccc(OC)c(OC)c2)nc2ccccc21,u,u,u,u,n,7.31µM
CCCCCCSc1ccc([C@@H]2[C@H]3C(=O)N(CC)C(=O)[C@H]3[C@]3(C(=O)OC)CCCN23)cc1,u,u,21µM,n,n,u
S=C(Nc1ccc(Br)cc1Cl)N1CCN(c2ccccn2)CC1,n,u,n,n,n,n
CCN(CC)S(=O)(=O)c1cc(-c2onc(C)c2C)ccc1OC,n,x,u,x,n,u
CC1(C)CC(=O)C=C(Nc2cccc(O)c2)C1,n,n,n,n,n,n
Oc1ccc(C[C@H]2CN([C@@H](Cc3ccc(O)cc3)CN3CCC[C@@H]3CN3C(=S)NC[C@@H]3Cc3ccccc3)C(=S)N2CCc2ccccc2)cc1,u,u,9.2µM,u,n,10.3µM
N/C(=N\OC(=O)Nc1ccccc1)c1ncc([N+](=O)[O-])s1,11µM,u,3.3µM,u,8.9µM,8.2µM
COc1ccc(CC(N)c2csc(NC(=O)Nc3ccccc3C(C)(C)C)n2)cc1 (stereo not given),u,x,u,u,n,u
O=C1C=C(NCCN2CCOCC2)CC(c2ccccc2)C1 (stereo not given),n,n,n,n,n,n
O=C(CSc1ccc(Cl)cc1)N1CCN(c2ncc(C(F)(F)F)cc2Cl)CC1,n,n,u,n,n,u
CCc1nc(SCC(=O)c2ccc3c(c2)OCCO3)c2ccccc2n1,n,u,u,n,n,u
CC(Sc1ncnc2sc(-c3ccccc3)cc12)C(=O)N1CCNC1=O (stereo not given),n,n,18µM,n,n,u
O=C(O)CCn1cc(C2CC(c3ccccc3)=NN2c2ccccc2)c(-c2ccccc2)n1 (stereo not given),n,n,n,n,n,n
CCN(C(=O)Cn1nnc2sc3c(c2c1=O)CCC(C(C)(C)C)C3)c1cccc(C)c1 (stereo not given),n,u,16µM,u,n,21µM
COc1ccc(CN2CCC3(CC2)c2ccccc2[C@@H](NC(=O)c2ccco2)[C@@H]3OC)c(O)c1,x,n,n[9.04 µM],x,x,n
Cc1ccc(CNC(=O)c2ccc(-c3nc(CS(=O)c4ccccc4)c(C)o3)cc2)cc1 (stereo not given),n,n,18.4µM,n,n,8.2µM
O=C(NC1CCCCC1)C(c1ccc2ncccc2c1)N(Cc1ccccc1)C(=O)c1ccc2c(c1)OCCO2 (stereo not given),u,u,13µM,n,n,u
CC(=O)OCC(=O)[C@@]12OC3(CCCC3)O[C@@H]1C[C@H]1[C@@H]3CCC4=CC(=O)C=C[C@]4(C)[C@@]3(F)[C@@H](O)C[C@@]12C,n,n,2.3µM!,n,n,4.6µM
COc1cc(OC)cc(C(=O)Nc2nc(-c3ccccc3)c(-c3ccccc3)o2)c1,u,n,7.3µM,u,n,10µM
CCOC(=O)C1CCN(C(=O)c2ccc(NS(=O)(=O)c3ccc(F)cc3C)cc2)CC1,n,n,n,n,n,u
SMILES,TGFb inhibitor,S2 tox,DT40 TDP1 CPT,ATXN2 expr inh,HepG2 tox,TDP1 cell noCPT
CCS(=O)(=O)N1Cc2ccccc2CC1C(=O)N1CCN(c2cccc(C)c2C)CC1 (stereo not given),n,n,u,n,n,15µM
Cc1ccc(C2CC(=O)C=C(NCc3ccccc3)C2)cc1 (stereo not given),n,n,5.2µM,n,n,4.6µM
COc1ccc(-c2nc(C#N)c(N3CCCCCC3)o2)cc1OC,n,n,15µM,n,n,11µM
CCN1C[C@@H]2[C@@H]3C(=O)N(Cc4ccccc4)C(=O)[C@@H]3[C@](CC)(C(=O)OC)N2C1=NC1CCCCC1,n,u,n,n,n,u
Cc1ccc(C(=O)NCCN2C3=NC[C@H](Cc4ccc(O)cc4)N3C[C@H]2Cc2ccc(O)cc2)cc1Br,n,n,u,n,n,16.4µM
O=C(COC(=O)c1cncc(Br)c1)NCc1cccs1,n,x,n,x,n,n
Cc1[nH]c2ccccc2c1C(=O)C(=O)N1c2ccccc2CC1C (stereo not given),u,u,u,n,n,u
NS(=O)(=O)c1ccc(NC2=CC(=O)c3ccccc3C2=O)cc1,x,x,x,n,x,x
Cc1ccc(-n2ncc(C(=O)N3CCN(Cc4ccccc4)CC3)c2C2CCN(C(=O)OC(C)(C)C)CC2)c(C)c1,n,n,4.61µM,n,n,13µM
O=C(CCc1nc2ccccc2c(=O)[nH]1)NCc1cccc(Cl)c1,n,n,21µM,n,n,23µM
CCCS(=O)(=O)NC(=O)C1(C)CCCN(C(=O)c2ccco2)C1 (stereo not given),n,n,n,n,n,n
O=c1c(-c2cccs2)nc2cnc(N3CCNCC3)nc2n1Cc1cccs1,x,x,7.3µM,x,x,13µM
O=c1c(O)c(-c2ccccc2)oc2ccccc12,u,x,u,u,n,9.2µM
CCOC(=O)N1CCN(Cc2nc3ccc([N+](=O)[O-])cc3c(=O)n2-c2ccc(OC)cc2OC)CC1,n,n,u,n,n,u
c1ccc(C(Cc2nc(-c3ccncc3)no2)c2ccccc2)cc1,n,n,18µM,n,n,u
COc1ccccc1CN(C)C(=O)c1sccc1-c1ccccc1,n,n,u,n,n,u
O=C(Nc1ccccc1NS(=O)(=O)c1ccc(F)cc1)C1CCC1,n,n,u,n,n,u
CCC(=O)OCCNc1cc(Sc2nc3ccccc3[nH]2)c2nonc2c1[N+](=O)[O-],n,28.2µM,2.31µM,28.2µM,n,2.91µM
CCc1ccc(/C=C2\SC(N3CCCC3)=NC2=O)cc1,n,n,n,n,n,u
CCN(CC1COc2ccccc2O1)C(=S)NCCCN(C)C (stereo not given),n,n,16µM,n,n,18µM
Cc1ccccc1-n1nnnc1SC1CCOC1=O (stereo not given),n,n,n,n,n,n
CCOc1ccc(C2C(C(=O)c3cccs3)=C(O)C(=O)N2CCN2CCOCC2)cc1 (stereo not given),n,n,n,x,n,n
Cc1ccc(Nc2nc(-c3sc(NC(=O)c4ccco4)nc3C)cs2)cc1,u,u,u,n,n,13µM
